Records with an inconclusive call do not appear. Where a call stands in place of a potency, no number is given. Calls of active or inactive are those of the source. Calls follow the shape of the dose curve; as a rule, active = well fitted inhibition curve with a large enough effect; inconclusive = small, poorly fitted or top-dose-only effect; inactive = no such curve, though single readings can be large or run the other way.
target: Muscarinic acetylcholine receptor M1 (Rattus norvegicus) (UniProt P08482); experiment: qHTS Assay for Antagonists of Acetylcholine Muscarinic M1 Receptor: Measurement of IP-One Response (AID 944); conditions: CHO-M1 cells, IP-One HTRF, antagonist mode; series mostly up to 46.1 µM; also: nearly all actives have a fitted effect of over 75% in size
Outline: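 CHO cells stably expressing rat M1, pretreated 10 min with compound, then stimulated 30 min with carbachol at EC80 (200 nM) in LiCl-containing buffer pH 7.4; IP1 accumulation read by HTRF competition (665/620 nm).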

Muscarinic acetylcholine receptor M1 (Rattus norvegicus), sequence (P08482 whole entry, looked up): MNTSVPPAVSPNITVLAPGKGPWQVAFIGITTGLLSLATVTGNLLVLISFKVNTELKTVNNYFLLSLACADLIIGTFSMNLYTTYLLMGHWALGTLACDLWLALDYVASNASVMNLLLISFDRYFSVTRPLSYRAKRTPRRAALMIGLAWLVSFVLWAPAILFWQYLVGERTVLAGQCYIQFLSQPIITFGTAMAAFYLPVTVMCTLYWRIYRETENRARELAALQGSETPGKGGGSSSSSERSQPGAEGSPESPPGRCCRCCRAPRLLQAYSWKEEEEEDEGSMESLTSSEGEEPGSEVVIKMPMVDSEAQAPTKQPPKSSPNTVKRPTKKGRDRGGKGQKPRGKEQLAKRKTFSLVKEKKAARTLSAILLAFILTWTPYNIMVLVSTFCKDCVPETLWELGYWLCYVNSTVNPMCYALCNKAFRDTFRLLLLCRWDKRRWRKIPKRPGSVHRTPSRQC

Structure (SMILES)	Potency
NC(N)=NOCC[C@H](N)C(=O)O	inactive
Cc1[nH]c2ccc(O)cc2c1CCN	inactive
NCCc1c[nH]c2ccc(C(N)=O)cc12	inactive
CCS(=O)(=O)Nc1cccc(C(=C2CCCCC2)c2cnc[nH]2)c1	inactive

target: Pyruvate kinase (Leishmania mexicana) (UniProt Q27686); experiment: qHTS Validation Assay for Inhibitors of Leishmania Mexicana Pyruvate Kinase (AID 945); conditions: purified L. mexicana pyruvate kinase, enzyme activity, E451W mutant enzyme; series mostly up to 57.5 µM
Outline: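 Substrate mix (0.5 mM PEP, 0.1 mM ADP, 7 mM MgCl2, 50 mM KCl, pH 7.2 imidazole) received compound by pin tool, then 0.2 nM LmPYK E451W. After 1 h at room temperature, PKLight was added and luminescence measured.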

Pyruvate kinase (Leishmania mexicana), sequence (Q27686 2-499 E452W): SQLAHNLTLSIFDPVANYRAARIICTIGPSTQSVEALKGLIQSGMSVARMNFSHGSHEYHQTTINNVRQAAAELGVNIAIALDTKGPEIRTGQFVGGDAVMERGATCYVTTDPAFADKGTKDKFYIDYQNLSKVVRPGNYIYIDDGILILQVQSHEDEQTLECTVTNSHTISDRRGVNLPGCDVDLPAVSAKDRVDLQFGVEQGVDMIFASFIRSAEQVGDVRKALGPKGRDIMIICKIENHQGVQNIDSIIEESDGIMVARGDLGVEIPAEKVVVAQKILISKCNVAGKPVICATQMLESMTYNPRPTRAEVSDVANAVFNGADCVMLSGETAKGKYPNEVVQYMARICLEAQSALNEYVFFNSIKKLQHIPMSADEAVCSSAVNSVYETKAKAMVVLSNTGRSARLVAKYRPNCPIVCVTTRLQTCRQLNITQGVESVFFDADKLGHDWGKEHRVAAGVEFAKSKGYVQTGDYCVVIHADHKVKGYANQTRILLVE

Structure (SMILES)	Potency
CC(=O)NBr	inactive
CCCn1c(C)c(C(=O)c2ccc3ccccc3c2)c2ccccc21	inactive
COc1ccc2[nH]c3c(c2c1)CCNC3	inactive
CC(C)NP(=O)(NC(C)C)OP(=O)(NC(C)C)NC(C)C	inactive
NNC(=O)c1ccc(O)cc1	inactive
C[C@H](N)CN1CCc2ccc(Br)cc21	inactive
O=[N+]([O-])c1ccc2nc(N3CCNCC3)ccc2c1	inactive
NCCCP(=O)(O)O	inactive
CCN(CCCl)Cc1ccccc1Br	inactive
CNC(=O)OCC[N+](C)(C)C	inactive
NC(=O)c1cc(N2CC2)c([N+](=O)[O-])cc1[N+](=O)[O-]	inactive
N#CC(C#N)=Cc1cc(O)c(O)c(O)c1	inactive
NCCc1ccc(S(=O)(=O)F)cc1	inactive
CN1CCC(c2c[nH]c3ccc(O)cc23)CC1	inactive
C[N+](C)(C)CCOC(=O)CBr	inactive
CCCN(CCC)[C@@H]1CCc2cccc(O)c2C1	inactive

Structure (SMILES)	Potency
CCCN(CCC)CCc1ccc(O)c(O)c1	inactive
CN(N=O)c1ccc(O)c(O)c1	inactive
CCCN(CCC)CCc1c[nH]c2ccc(C(N)=O)cc12	inactive
c1ccc2c(N3CCNCC3)cccc2c1	inactive
N[C@@H](Cn1oc(=O)[nH]c1=O)C(=O)O	inactive
CCCn1c(=O)c2[nH]c(C3CCCC3)nc2n(CCCOC(=O)c2ccc(S(=O)(=O)F)cc2)c1=O	inactive
NC(=O)COc1c(F)cc(SCCNS(=O)(=O)c2ccccc2)cc1F	inactive
C[N+]1(C)CCN(c2ccccc2)CC1	inactive
Clc1ccc(N2C[C@H]3CC[C@@H](C2)N3)nn1	inactive
Nc1ccc(CCN2CCN(c3cccc(C(F)(F)F)c3)CC2)cc1	inactive
CN1CCc2cccc(Cl)c2CC1	inactive
NC(N)=NOCC[C@H](N)C(=O)O	inactive
Cc1[nH]c2ccc(O)cc2c1CCN	inactive
c1ccc2cc(CC3=NCCN3)ccc2c1	inactive
NCCc1c[nH]c2ccc(C(N)=O)cc12	inactive
CCS(=O)(=O)Nc1cccc(C(=C2CCCCC2)c2cnc[nH]2)c1	inactive
